Each structure is given as a SMILES string. In all, about 110,000 compounds were measured (“z-score”: median about -0.1, highest 2% from about 2 on). Many of the other results were omitted from the sample, so the highest values are more common in it than they were. The source made the active and inactive calls.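 How the source made its calls: active means z-score in the third read window above 3 or below -3; inactive means the rest.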

The test deals with Metabotropic glutamate receptor 8 (Rattus norvegicus) (UniProt P70579). The test is described as follows: mGluR8 Gi/Go-coupled signaling modulation – cell-based, rat, thallium flux, HTS, primary screen (AID 488969). Conditions: HEK293 rat mGluR8, GIRK (G protein-gated inwardly rectifying potassium channel) thallium flux, FluoZin2; at 10 µM; stronger effect = higher value; submaximal glutamate (EC20) added with thallium.
Sequence of Metabotropic glutamate receptor 8 (Rattus norvegicus) (P70579 whole entry, looked up): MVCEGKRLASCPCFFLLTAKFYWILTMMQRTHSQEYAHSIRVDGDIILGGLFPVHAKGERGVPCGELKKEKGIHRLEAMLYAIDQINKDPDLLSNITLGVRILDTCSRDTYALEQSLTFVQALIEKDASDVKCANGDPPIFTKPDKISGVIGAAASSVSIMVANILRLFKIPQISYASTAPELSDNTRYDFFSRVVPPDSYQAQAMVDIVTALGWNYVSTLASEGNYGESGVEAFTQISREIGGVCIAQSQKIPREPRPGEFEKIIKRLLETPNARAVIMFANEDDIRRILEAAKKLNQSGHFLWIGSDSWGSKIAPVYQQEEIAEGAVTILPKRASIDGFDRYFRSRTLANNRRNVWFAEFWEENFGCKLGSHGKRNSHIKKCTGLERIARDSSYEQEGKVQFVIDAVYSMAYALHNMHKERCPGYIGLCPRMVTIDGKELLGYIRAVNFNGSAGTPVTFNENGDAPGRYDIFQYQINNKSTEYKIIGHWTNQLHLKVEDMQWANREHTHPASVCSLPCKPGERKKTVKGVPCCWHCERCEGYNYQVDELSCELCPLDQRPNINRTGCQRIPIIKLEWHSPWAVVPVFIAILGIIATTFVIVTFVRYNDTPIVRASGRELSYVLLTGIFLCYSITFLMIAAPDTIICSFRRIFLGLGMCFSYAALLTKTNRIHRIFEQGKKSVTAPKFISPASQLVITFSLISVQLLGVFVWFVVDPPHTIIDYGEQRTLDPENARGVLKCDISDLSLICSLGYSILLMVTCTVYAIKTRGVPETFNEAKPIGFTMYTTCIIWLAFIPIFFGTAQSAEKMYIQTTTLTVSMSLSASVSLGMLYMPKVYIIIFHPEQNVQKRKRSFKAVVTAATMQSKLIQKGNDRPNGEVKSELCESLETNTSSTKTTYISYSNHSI
In turn, `Cc1cc(C)c2oc(-c3cccc(NC(=O)c4ccc(F)cc4)c3)nc2c1` registered a z-score of -0.0725. Consider `Cc1ccc(-c2cnc(NC(=O)CCC(=O)N3CCCCC3)n2C)cc1`, for which the z-score was 4.3 (active).

With `C/C(=N/NC(=O)OC(C)(C)C)c1ccco1`, the z-score is -0.124. The figure for `O=C(NNC(=O)c1cccnc1SCc1cccc([N+](=O)[O-])c1)c1ccccn1` is 3.29 (active). `Cn1c(=O)c2c(ncn2CC(=O)N/N=C/c2ccc(Br)s2)n(C)c1=O`: the z-score came out at 2.47. For `COC(=O)N/N=C1\CCCc2ccccc21` the value was -0.137; for `Cc1ccc(S(=O)(=O)N2CCC(C(=O)N3CCC(C(=O)NCC4CCCO4)CC3)CC2)cc1` (stereo unspecified), 0.137; for `COc1cc2c(cc1OC)C(COc1ccc3c(C)cc(=O)oc3c1)N(C(=O)c1ccco1)CC2` (stereo unspecified), 0.044. The figure for `C=CCn1c(CCNC(=O)c2ccccc2F)nnc1SCC(=O)Nc1nc(C)cs1` is 0.0314; for `CN1CCN(Cc2nc3c(c(=O)[nH]c(=O)n3C)n2CCc2ccccc2)CC1` it is -0.00916; for `CCOC(=O)C1=C(N)c2ccccc2CC1C(C)C` (stereo unspecified) it is -0.175. The figure for `COC(=O)c1ccc2c(=O)n(CC3CCCO3)c(=S)[nH]c2c1` (stereo unspecified) is 7.72 (active); for `CCOC(=O)c1cnc(SCC(=O)Nc2cc(OC)cc(OC)c2)nc1N` it is 0.341.

Compound `CCCNC(=S)Nc1ccc(Cl)cc1C` came in with a z-score of -0.142. For `Cc1cc(OCc2nc(-c3cccs3)no2)cc(C)c1Cl` the value was 0.00195. For `O=S(=O)(Nc1ccc2c(c1)OCCO2)c1ccc(F)cc1` the value was -0.102; for `CCCCn1nnnc1SCC(=O)c1cc(Cl)ccc1OC`, -1.36; for `C=CCN(CC=C)S(=O)(=O)c1ccc(NC(=S)NC(=O)c2ccco2)cc1`, 10.3 (active). `FC(F)(F)Oc1ccc(NC(=S)NCc2ccccc2)cc1`: the z-score is 3.23 (active). For `COc1ccc(S(=O)(=O)NCc2csc(-c3cccnc3)n2)cc1` the value was -0.168; for `CC1CCCN(c2nc3ccccc3nc2C(C#N)S(=O)(=O)c2cccs2)C1` (stereo unspecified), -1.84.

The compound `O=C(CN1CCOCC1)Nc1ccc(OCc2ccccc2)cc1` showed a z-score of 0.323. On to `O=C(Cc1cccs1)Nc1nnc(CCc2ccccc2)s1`, for which the z-score amounted to 0.238. The figure for `COC(=O)CCC(=O)Nc1cccc(Cl)c1` is -0.0969. For `Fc1ccccc1N1CCN(CCCNc2ccc3nncn3n2)CC1` the value was 0.731; for `Cc1nn(-c2ccc3nnc(Br)n3n2)c(C)c1Br`, -0.48.

`CC(=O)c1cnc(Nc2ccccc2)s1` showed a z-score of 0.548. For `C/C(=N\NC(=S)NCCc1ccccc1)c1cccs1` the value was 3.65 (active); for `CCOC(=O)c1cncc(C(=O)O)c1`, 1.8; for `Cc1ccc(S(=O)(=O)N2CCN(c3ccc(C(F)(F)F)cc3[N+](=O)[O-])CC2)cc1`, -0.0811. Turning to `S=c1[nH]nc(CSc2nc3ccccc3s2)n1C1CCCCC1`, the z-score is 14.9 (active). For `COc1ccc(CNC(=O)COC(=O)CCC2CCCCC2)cc1` the value was -0.328; for `Cc1ccccc1C(=O)Nc1ccc2nc3n(c(=O)c2c1)CCC3`, 3.87 (active). The figure for `CC1=C(C(=O)Nc2ccc(F)cc2)C(c2ccc(C)o2)C2=C(CC(C)(C)CC2=O)N1` (stereo unspecified) is 0.288. With `COc1ccc(CN(C(=O)c2ccco2)c2ccc(Br)cc2)cc1OC`, the z-score is -0.544. The figure for `Cc1cccc(NC(=S)N=Nc2c(O)n(CN3CCOCC3)c3ccccc23)c1C` is 2.19; for `Cc1nn(Cc2ccc(Br)cc2)c(C)c1NC(=O)c1nn(C)cc1Cl` it is -0.296; for `COc1ncnc2c1sc1nc(-c3ccccc3)c3c(c12)CCCC3` it is -0.0945. The figure for `Cc1cc(N2CCOCC2)nc2ccccc12` is -0.0968; for `CCOc1ccc(OCCSc2nc3ccccc3[nH]2)cc1` it is 3.67 (active); for `Cc1cc2nc3c(nc2cc1C)C1(C(=O)N(C)C)CCC3(C)C1(C)C` (stereo unspecified) it is -0.192. Compound `Cc1ccccc1C(=O)NC(=S)NCC(=O)c1ccccc1` gave a z-score of -0.0957.

`COc1cc(SC)ccc1C(=O)N(C)Cc1ccccc1` registered a z-score of 0.253. For `COc1ccc(-c2c[n+]3c4n2CCCCC4=C(c2ccc(Br)cc2)C3)cc1` the value was 1.54. Take `CCN(CC)CCCNC(=O)c1cc(-c2ccc(Cl)cc2)on1`: the z-score came to 1.7.

The compound `O=P(c1ccccc1)(c1ccccc1)N(c1ccccc1)c1ccccc1` gave a z-score of -0.752.

In the case of `CCCc1nc(SCC(=O)Nc2nnc(CC)s2)c2c(C)c(C)sc2n1`, the z-score is -0.42.

With `CCOC(=O)N1CCN(c2nnnn2-c2ccccc2)CC1`, the z-score is -0.14.

In the case of `CCOc1ncccc1C(=O)OCc1nnc(-c2ccccc2)o1`, the z-score came out at -0.473. For `O=C(CN1CCN(Cc2ccccc2)CC1)Nc1cccc(C(F)(F)F)c1` the value was 7.94 (active). The figure for `CCOC(=O)C1CCCN(C(=O)c2cc3c(C)nc4ccccc4c3o2)C1` (stereo unspecified) is -0.243; for `N/C(Cc1cccs1)=N\OC(=O)COc1ccccc1Cl` it is -2.93. In turn, `COc1ccc(-n2cnc3cc(NC(=O)c4ccco4)ccc32)cc1` registered a z-score of -1.7. The figure for `O=C(Oc1c(Cl)cc(Cl)c2cccnc12)c1cccc([N+](=O)[O-])c1` is 9.18 (active).

For the compound `COc1ccc(-n2c(=S)[nH]c3ccccc32)cc1`, the z-score came to 1.9. The compound `Cc1ccc(NC(=S)c2nc3ccccc3s2)cc1` had a z-score of 0.791. For `Cc1nn(C)cc1CNC(=O)Nc1ccc(Cl)c(Cl)c1` the value was 2.06; for `Clc1ccc(OCc2cc(-c3ccccc3)no2)cc1Cl`, -0.0469. The figure for `CCOC(=O)c1ccc(S(=O)(=O)NCC(c2ccc(N(C)C)cc2)c2c[nH]c3ccccc23)cc1` (stereo unspecified) is 0.201.

On to `COc1cccc(C2CC(c3ccc(F)cc3)Nc3nc(N)nn32)c1` (stereo unspecified), for which the z-score was 0.0383. The figure for `O=S(=O)(N/N=C/c1cn(Cc2ccccc2)c2ccccc12)c1ccccc1` is -0.216; for `Cc1cc(C(=O)N2CCN(CCc3ccccc3)CC2)no1` it is 8.2 (active); for `N=c1sccn1CC(=O)Nc1ccc(S(=O)(=O)N2CCOCC2)cc1` it is 2.19. The figure for `CC(C)C(=O)NC(=S)Nc1ccccc1C(F)(F)F` is 0.0217; for `CCOC(=O)C1CCN(C(=O)c2cc(OCC)c(OCC)c(OCC)c2)CC1` it is 0.856.

Turning to `Fc1ccc(NC(=S)N/N=C/c2ccc(F)c(F)c2)c(F)c1`, the z-score was 13 (active).

Turning to `CCCCOCCCNC(=O)/C=C/c1ccccc1Cl`, the z-score is -0.149. Compound `Cc1cc(/C=C(\C#N)C(=O)Nc2ccccc2)c(C)n1-c1ccc2c(c1)OCO2` showed a z-score of -0.335. With `CC(C)(C)C1CCc2c(C(=O)NNC(=O)/C=C/C(=O)O)csc2C1` (stereo unspecified), the z-score came out at -0.42.

`Cc1cc(OC(C)C)c2c(-c3ccccc3)cc(=O)oc2c1` had a z-score of -0.594. For `COc1cccc(C(=O)Cn2c(=O)n(CC3CCCO3)c(=O)c3ccccc32)c1` (stereo unspecified) the value was -0.719; for `O=C(C[n+]1cc(-c2ccc(Cl)c(Cl)c2)n2c1CCC2)OCc1ccccc1`, 0.0701; for `C=CCN(CC=C)C(=S)NC(=O)c1ccc([N+](=O)[O-])cc1`, 4.84 (active).

`Clc1cccc(-c2cc3nc4c(c(N5CCN(c6cnccn6)CC5)n3n2)CCCC4)c1` showed a z-score of -0.109. Consider `COc1ccccc1C(=O)Nc1ccc2c(c1)OCO2`, for which the z-score was 0.246. In turn, `COc1ccc(CCNC(=O)C2CC(=O)N(c3ccccc3)C2)cc1OC` (stereo unspecified) yielded a z-score of 0.172. The figure for `O=C(COC(=O)CCCOc1ccc(Cl)cc1Cl)NCc1ccc(F)cc1` is -0.191. For `CCC1(C)Cc2c(sc3[nH]c(=S)n(Cc4ccccc4)c(=O)c23)CO1` (stereo unspecified) the value was 8.14 (active). `CCOC(=O)c1cc(-c2ccccc2)sc1NC(=O)c1ccc(OC)cc1`: the z-score is -0.199. For `Cc1nc(NC(=O)COc2ccccc2)sc1C(=O)Nc1ccccc1` the value was -0.075; for `CC(=O)c1c(C)nc2ccccc2c1N`, 0.205; for `COc1ccc(Oc2nc(C(F)(F)F)nc3ccccc23)cc1`, -0.576.

In turn, `CC1CCN(CCCCOc2ccccc2Br)CC1` came in with a z-score of -0.0355. For the compound `COc1ccc(CC(=O)NNC(=O)CSc2nnc(Cc3ccc(OC)cc3)n2-c2ccccc2)cc1`, the z-score was -0.277. The figure for `CCc1[nH]nc2c1C(c1ccncc1)C(C#N)=C(N)O2` (stereo unspecified) is 0.499; for `CCOc1ccccc1N1CCN(C(=S)NC(=O)C23CC4CC(CC(C4)C2)C3)CC1` it is 4.1 (active); for `NC(=O)c1ccsc1NC(=O)CSc1nc2ccccc2c(=O)n1CCCO` it is -0.109. For `Cc1sc(NC(=O)c2sc3nc4c(C)cccc4cc3c2N)c(C#N)c1C` the value was 2.37; for `CNc1nc(OCC(F)(F)F)nc(N2CCN(C34CC5CC(CC(C5)C3)C4)CC2)n1`, 0.418.

`Cc1ccc(-c2nnn(CC(=O)N(c3ccccc3)C(C(=O)NC(C)(C)C)c3cccs3)n2)o1` (stereo unspecified) displayed a z-score of -0.243. For `COC(=O)C1=C(C)NC(=O)/C1=C\c1ccco1`, the z-score was 8.73 (active). In turn, `CCOC(=O)c1nn(-c2ccccc2)c(=O)cc1SC(C)C` showed a z-score of -0.0576. The figure for `CCCCCn1cnc2sc(CC)cc2c1=O` is -0.4; for `CN1CCN(C(=O)NC2CCCCC2)CC1` it is -0.173.

Compound `COc1ccc(NC(=O)Nc2cc(C)ccc2F)cc1` yielded a z-score of 0.0419.

For `CCNC(=S)NNC(=O)c1ccc(OC(F)F)cc1`, the z-score is -0.194. With `CC1(C)CC(=O)C(C=Nc2ccccc2Sc2ccccc2)=C(O)C1`, the z-score came out at -0.747. As for `Cc1ccc(NC(=O)c2sc3nc4c(c(-c5ccco5)c3c2N)CCC4)cc1`, the z-score was -0.382. In turn, `CNC(=O)NC(=O)CSc1nc2ccccc2n1CCOC` registered a z-score of -0.465.

Regarding `CCn1c(-c2cc3ccccc3cc2O)n[nH]c1=S`, the z-score was found to be 2.62. `Cc1ccc(-c2nc3ncccn3c2NC(=O)C2CC2)cc1` showed a z-score of 0.268.

For the compound `NC(=S)N=Nc1c(O)[nH]c2ccc(F)cc12`, the z-score came to 1.48. As for `CCN=c1scc(-c2ccccc2)n1/N=C/c1ccccn1`, the z-score was -0.0993. Regarding `NS(=O)(=O)c1ccc(CCNC(=S)Nc2ccccc2)cc1`, the z-score was -0.217. For `Cc1cccc(OCC(=O)NC(=S)Nc2ccccc2N2CCOCC2)c1` the value was 3.14 (active); for `Cc1cc(N2CCOCC2)n2nc(C)c(-c3ccccc3)c2n1`, 4.01 (active).

As to `COc1ccccc1NC(=S)NC(=O)CCCOc1ccc(Cl)cc1Cl`, the z-score is -0.0968. Compound `CCOC(=O)C1=C(C)NC(=O)NC1c1ccc(C)o1` (stereo unspecified) registered a z-score of 0.0551. In the case of `O=C(NC(=S)Nc1ccc(S(=O)(=O)N2CCCCCC2)cc1)c1cccs1`, the z-score was -0.208. The figure for `COc1ccc(C(=O)N2CCN(C3CCCCC3)CC2)c(OC)c1` is -0.579; for `CCOC(=O)CSC1=C(C#N)C(=O)NC(c2ccc(OC)cc2)S1` (stereo unspecified) it is 0.083.
